Consider 40 compounds from PubChem BioAssay (NCI).

Where “and” joins values, the source holds several entries; their conditions need not be identical. Identical values can stand only once. About 83,000 compounds went through this panel and 20% of them were active in at least one assay; those are over-represented in the sample as a whole.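 A percent growth of 40 corresponds to 60% growth inhibition; 0 means no net growth; -100 means all cells died. Active threshold: below 10.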 Calls of active or inactive are those of the source.

The experiment deals with MDA-MB-468 breast. Kind of experiment: NCI-60 one-dose screen, 48 h (100 = growth as untreated, 0 = no growth, -100 = all killed). The following applies: 10 µM unless noted.
For the compound `COc1cc(C2=NN(C=O)C(c3cccc(Nc4ccnc5cc(C(F)(F)F)ccc45)c3)C2)cc(OC)c1OC` (stereo not given), the growth was 42.8% (inactive).
Under `COc1ccc(-c2cc(-c3cccnc3)nc3sc4c(=O)[nH]c(-c5ccc(Cl)cc5)nc4c23)cc1OC` stands 97.8% (inactive); under `COC1=CC(c2ccc[nH]2)=N/C1=C\c1[nH]c(C)c(C(=O)OCc2ccccc2)c1C`, -83.2% (active).
Turning to `Cc1cc(O)c2c(c1)C1OC(=O)CCCCCN1C1=C2C(=O)c2cccc(OC3CC(O)C(O)C(C)O3)c2C1=O` (stereo not given), the growth is 58.3% (inactive).
Under `O=C(N/N=C\c1c(O)ccc2ccccc12)C1CC1` stands 11.8% (inactive).
In the case of `COc1cccc(C2C3=C(COC3=O)N(CCO)c3cc4c(cc32)OCCO4)c1` (stereo not given) it was -52.9% (active); in that of `COc1cc(C2c3cc4c(cc3C(O)C(CO)C2CO)OCO4)cc(OC)c1OC` (stereo not given), -17.7% (active).
Under `COc1cc(-c2nc(C(=O)Nc3ccc(C)cc3)nn2-c2ccc(F)c(F)c2)cc(OC)c1OC` stands 109% (inactive); under `CO[C@H]1/C=C/C=C/C=C/C[C@H](OC(=O)[C@@H](C)NC(=O)C2CCCCC2)[C@H](C)[C@@H](O)/C(C)=C\CCC2=CC(=O)C=C(NC(=O)C1)C2=O`, -40.9% (active).
Consider `c1cc(-c2nc3ccc4[nH]ncc4c3c3c2CCCC3)[nH]n1`, for which the growth was 43.6% (inactive).
Under `C#Cc1cc2c(N)c(C(=O)c3cc(OC)c(OC)c(OC)c3)[nH]c2cc1OC` stands 9.88% (active).
With `O=C(NCc1ccccc1)C1CN(c2ccc(Cl)cc2)N(c2ccc(Cl)cc2)C1=O` (stereo not given), the growth is 71.5% (inactive).
Under `CCOC(=O)C/C(=N\Nc1cc(=O)[nH]c2ccc(Br)cc12)C(=O)OCC` stands 99.3% (inactive).
Under `COc1cccc(-n2cc(-c3nc(Cl)c4ccccc4n3)nn2)c1` stands 117% (inactive); under `COc1ccc(-c2c(-c3ccccc3)noc2N)cc1OC`, 85.7% (inactive).
In the case of `COC(=O)CC1=C(c2ccc([N+](=O)[O-])cc2)CCC1=O` it was 101% (inactive); in that of `C=C1C(=O)O[C@H]2[C@H]1CC/C(COC(=O)/C=C/c1c[nH]c3ccccc13)=C\CC[C@@]1(C)O[C@@H]21`, -78.1% (active); in that of `CCCCCCCCn1ccc2cc(NC(=O)CN3CCN(c4nc(C)cc(N5CCCCC5)n4)CC3)ccc21`, 73.2% (inactive).
As to `CCCCCCCCCCCCCCCC[N+](C)(C)CCN(Cc1ccc(OC)cc1)c1ncccn1`, the growth is -49.2% (active) and -52.1% (active).
In the case of `O=C(CCl)N(C1CCCCC1)C1CCCCC1`, the growth is 91.5% (inactive).
For the compound `CCOC(=O)c1cnc2c(C)cc(C)cc2c1NCCCN(C)C`, the growth is 16.5% (inactive).
In the case of `CN1C(=O)N(C)C2(c3ccccc3)N(CC(=O)Nc3ccccc3O)C(=O)NC12c1ccccc1` (stereo not given) it was 104% (inactive); in that of `O=C(C[n+]1ccccc1)c1ccc2ccccc2c1`, 88.1% (inactive); in that of `COc1ccc(-c2cc(C(=O)N3N=C(c4ccc(N)cc4)CC3c3ccc(OC)cc3)c3cc(OC)ccc3n2)cc1` (stereo not given), 37.6% (inactive).
Under `O=C(CCc1nnc(Cn2ccnc2)o1)c1nc2ccccc2[nH]1` stands 108% (inactive).
Under `Clc1ccccc1N=Cc1ccc2c(c1)OCO2` stands 101% (inactive).
Turning to `O=C1C=C[C@H](O)[C@@]2(CO)O[C@@H]12`, the growth is 54.5% (inactive).
As to `Cc1ccc(-c2cc(-c3cccnc3)[nH]c(=O)c2C#N)cc1`, the growth is 106% (inactive).
Turning to `NS(=O)(=O)c1ccc(C(=O)N=Nc2c(O)[nH]c3ccc(Cl)cc23)cc1`, the growth is 110% (inactive).
Turning to `COC(=O)/C=C1\SC(=Nc2ccc(F)cc2)N(CCc2c[nH]c3ccccc23)C1=O`, the growth was 125% (inactive).
On to `OB(O)c1ccccc1`, for which the growth was 110% (inactive).
In the case of `Cc1cc2nc(CS)[nH]c2cc1C` it was 85.2% (inactive).
As for `O=C(Nc1ccc(Oc2cccc(Cl)c2)c(Cl)c1)c1cccnn1`, the growth was 63.3% (inactive).
In the case of `CNC(=O)c1cc(Oc2ccc(NC(=O)c3nc(S(C)(=O)=O)sc3-c3ccc(F)cc3)cc2)ccn1` it was -4.37% (active).
Under `O=C1/C(=C/c2cccc(OCc3ccccc3)c2)Oc2cc(OCCN3CCCCC3)ccc21` stands 80.4% (inactive); under `CCCCN1C(=O)/C(=c2\sc3n(c2=O)C2C(NN=3)N(CC)C(=O)N2CC)c2cc(C)ccc21` (stereo not given), 65.4% (inactive).
In the case of `COc1cc(C2CC(c3ccc4c(c3)OCO4)=NN2C(C)=O)cc(OC)c1OC` (stereo not given) it was -26.8% (active).
As for `CSc1nnc(-c2sc3nnc(-c4ccccc4)c(-c4ccccc4)c3c2O)o1`, the growth is 78.9% (inactive).
On to `COc1ccc([C@H]2[C@H](O)C(=O)N2c2cc(OC)c(OC)c(OC)c2)cc1F`, for which the growth was 26.4% (inactive).
With `Nc1ncnc2c1c(-c1ccc(Oc3ccccc3)cc1)nn2C[C@@H]1SSC[C@@H]1O`, the growth is -27.7% (active).
